Data published in PubChem BioAssay AID651821 (The Scripps Research Institute Molecular Screening Center, 2012).
The campaign covered roughly 370,000 compounds. About 4,700 (1.3%) were called active.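 Rule for the calls: active = inhibition above the plate cutoff, the mean of all test compounds on that plate plus 3 SD (cut at about 35% in these data); inactive = the rest.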 This excerpt belongs to a sample that is enriched for actives.

Experiment: small molecules binding CAG repeat RNA – biochemical, fluorescence, primary screen (AID 651821);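 note: 0% = DMSO alone and 100% = 100 µM mitoxantrone as full dye displacement; higher means more dye released from RNA so lower well fluorescence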
Conditions: r(CAG) RNA repeat, TO-PRO-1 dye displacement fluorescence; at 3 µM; hits give high values
In the case of `O=C(NCc1ccco1)C1CCCN(S(=O)(=O)c2ccc(Cl)s2)C1` (stereo not given), the inhibition was -0.27% (inactive). For `O=C(/C=C/c1cc2c(cc1Br)OCO2)NCc1ccc(Cl)cc1`, the inhibition was 0.75% (inactive). With `COc1ccc(-c2cc(C(=O)NC(Cc3c[nH]c4ccccc34)C(=O)O)c(C)o2)cc1OC` (stereo not given) the inhibition was 53.8% (active). In the case of `Cc1ccc([C@@H]2CC(=O)[C@@H]3CN(S(=O)(=O)c4ccc(C)cc4)[C@H](c4ccccc4F)C[C@@H]3N2S(=O)(=O)c2ccc(Cl)cc2)cc1`, the inhibition was 9.69% (inactive). In the case of `COC(=O)[C@]12C[C@H](CC(=O)NCc3cccs3)C(=O)N(CCc3ccc(OC)c(OC)c3)C1=C[C@H](C(C)C)O[C@@H]2C1CC1`, the inhibition was 3.01% (inactive). In the case of `CC1(C(=O)NS(=O)(=O)c2ccccc2)CCN1C(=O)Cc1ccc(-c2ccccc2)cc1` (stereo not given), the inhibition was 41.7% (active). In the case of `C=CCNc1nc(N)c(C(=C(C#N)C#N)c2ccccc2)s1`, the inhibition was 35.8% (active). With `CCOC(=O)C1(Cc2ccccc2)CCN(Cc2cn(C(C)=O)c3ccccc23)CC1` the inhibition was -1.49% (inactive). For `CC[C@H](NC(=O)[C@H](Cc1ccccc1)NC(=O)[C@H]1O[C@@H](n2cnc3c(=O)[nH]c(N)nc32)[C@H](O)[C@@H]1O)c1ccccc1`, the inhibition was 14.3% (inactive). In the case of `COC(=O)[C@]12C[C@H](CC(=O)N3CCN(C(=O)C4CC4)CC3)C(=O)N(Cc3ccc4c(c3)OCO4)C1=C[C@H](C(C)(C)C)O[C@@H]2C`, the inhibition was 1.7% (inactive). In the case of `O=S1(=O)c2c(cccc2N2CC[C@H](O)C2)O[C@@H]2CCN1C2`, the inhibition was 2.13% (inactive). With `Clc1cccc2c1C1CC2CCN1Cc1ccccc1` (stereo not given) the inhibition was 1.58% (inactive). For `O=C(/C=C/Nc1ccc(S(=O)(=O)Nc2cnc3ccccc3n2)cc1)c1cccnc1`, the inhibition was 5.52% (inactive). In the case of `CC[C@H](C)[C@H]1CNC(=O)C(=O)N1CC1CCN(CCc2ccc(OC)c(OC)c2)CC1`, the inhibition was 3.94% (inactive). In the case of `Cc1ccc(S(=O)(=O)NCCCn2ccnc2)cc1C(=O)NC(C)C`, the inhibition was -1.64% (inactive). With `COc1ccc(/C=C/C(=O)c2ccc(NS(=O)(=O)c3ccc(C)cc3)cc2)cc1O` the inhibition was 43% (active). For `CCn1c(SCC(=O)N/N=C/c2ccccc2OCC(=O)O)nnc1-c1ccc(C(C)(C)C)cc1`, the inhibition was 18.1% (inactive). For `COc1ccccc1OCCn1c(SCC(N)=O)nc2ccccc21`, the inhibition was 1.66% (inactive). With `Cc1nc(C)c(-c2nnc(-c3cccc(S(=O)(=O)N(C)C)c3)o2)cc1C(=O)NN` the inhibition was 10.6% (inactive). For `COC(=O)c1ccc(NC(=O)CSc2nc(N)c(NC(=O)c3ccc(Br)o3)c(=O)[nH]2)cc1`, the inhibition was 8.43% (inactive). With `COc1ccccc1CCNC(=O)C1CCN(c2nc(C)cc(C)n2)CC1` the inhibition was -2.28% (inactive). With `CCOC(=O)[C@]12CCCC3=C1N(CCC3)C(=O)[C@@H](CC(=O)NCc1cccs1)C2` the inhibition was -1.37% (inactive). With `Cc1ccc(Sc2cc(C(=O)c3ccccc3C(=O)O)ccc2[N+](=O)[O-])cc1` the inhibition was 72.1% (active). For `Cc1ccnc(NS(=O)(=O)c2ccc(NC(=O)c3ccc(S(=O)(=O)N4CCOCC4)cc3)cc2)n1`, the inhibition was 12.3% (inactive). With `CCOc1ccc(C(=O)NC2CCN(CC(=O)NCc3cccs3)CC2)cc1` the inhibition was -7.65% (inactive).
